The structures appear in SMILES notation. Activity calls are given as the source filed them. Unless noted, no rule for the calls is given here.

Test [1] in a line: compounds binding Alexa647 anti-His antibody – biochemical, small-molecule microarray, 635 nm fluorescence, artefact control for SMM control protein annotation, primary screen (AID 1128).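 Also: score merges feature fluorescence with signal-to-noise for each printed compound spot.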 The settings on record: higher = more signal.
The subject of test [2] is Human papillomavirus type 1a E7 protein (residues 1-88). Kind of test: HPV1a E7 small-molecule binders, primary screen, biochemical, small-molecule microarray, residues 1-88, 635 nm (AID 1129). As to conditions: small-molecule microarray binding, fluorescence 635 nm; higher = more signal.
The target of test [3] is Focal adhesion kinase 1 (Homo sapiens) (UniProt Q05397). Kind of test: PTK2 protein binding on printed compound slides – biochemical, small-molecule microarray, 635/667 nm fluorescence, BSA, DTT, primary screen (AID 1130).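 Also: composite of spot emission at 667 nm and signal to noise over triplicate slides.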 As to conditions: 635 nm fluorescence, higher = more signal.
Test [4] relates to Fibrinogen (Alexa647-labelled). Kind of test: Alexa647-fibrinogen binding to printed small molecules – biochemical, small-molecule microarray, 635/667 nm fluorescence, artefact control for SMM control-protein annotation, profiling panel (AID 1131).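 Also: z-score merges 667 nm fluorescence with per-spot signal-to-noise over triplicate slides.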 The settings on record: fibrinogen-A647 binding fluorescence, higher = more signal.
Test [5] concerns the target Follistatin (Homo sapiens) (UniProt P19883). As to the kind of experiment: FST protein binding to printed compounds – biochemical, small-molecule microarray, 635/667 nm fluorescence, primary screen (AID 1132). The settings on record: 635 nm fluorescence, higher = more signal.
Test [6] addresses Fibroblast growth factor 2 (Homo sapiens) (UniProt P09038). Kind of test: basic fibroblast growth factor binding to printed compounds – biochemical, small-molecule microarray, 635/667 nm fluorescence, primary screen (AID 1133). The settings on record: FGF2, fluorescence 635/667, higher = more signal.
Test [7] can be described thus: JC-1 mitochondrial potential readout, lung cancer cells – cell-based, A549, JC-1 fluorescence, basal, 24 h, 100 nL, profiling panel (AID 1138).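 Also: A549 lung adenocarcinoma cells under basal conditions with no added stimulus; test concentration not given here.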 The settings on record: higher = more signal.
In the next test the test system is Lefty1. As to the kind of experiment: Lefty1 protein binding to printed compounds – biochemical, small-molecule microarray, 635/667 nm fluorescence, primary screen (AID 1139). The settings on record: fluorescence 635/667, higher = more signal.
Test [8] deals with wheat germ agglutinin (Triticum aestivum), Alexa647-labelled. Kind of test: Alexa647-WGA lectin binding to printed small molecules – biochemical, small-molecule microarray, 635/667 nm fluorescence, artefact control for SMM control-protein annotation, profiling panel (AID 1140).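 Also: score merges 667 nm feature emission with signal to noise over triplicate slides.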 The settings on record: WGA-A647 binding, 635 nm fluorescence, higher = more signal.
Test [9] deals with Luciferin 4-monooxygenase (Photinus pyralis) (UniProt P08659). As to the kind of experiment: inhibition of purified Photinus pyralis luciferase – biochemical, luminescence, purified enzyme, 2006 set, primary screen (AID 1141).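 Also: cell-free assay with purified firefly luciferase at 100 ng per well in PBS; test concentration not given here.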 As to conditions: purified firefly luciferase, SteadyGlo luminescence, 30 min; higher = more signal, called active from +8 up or from −8 down.
Test [10] relates to Wnt5a (protein binding on small-molecule microarray). Kind of test: small molecules binding Wnt5a protein – biophysical, small-molecule microarray, 635/667 nm fluorescence, primary screen (AID 1142).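 Also: fluorescence read at 667 nm with signal to noise per printed feature.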 As to conditions: 635 nm fluorescence, higher = more signal.
Test [11] in a line: ATP-based viability of Huh7 replicon cells – cell-based, CellTiter-Glo luminescence, basal, 48 h, cytotoxicity control for HCV replication inhibitor project, primary screen (AID 1143).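 Also: Huh7 hepatoma cells carrying a hepatitis C replication reporter with no stimulus; test concentration not given here.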 The settings on record: higher = more signal, called active from +8 up or from −8 down. For orientation: Replicon systems follow genome replication, usually without infectious particles.
A short description of test [12]: Pseudomonas biofilm growth suppression – PAO1 strain, BacTiter-Glo luminescence, LB-PBS, primary screen (AID 1144). The settings on record: P. aeruginosa PAO1 biofilm, 12 h, higher = more signal.
A short description of test [13]: basal CRE-LacZ reporter activity in PC12 – cell-based, unstimulated, primary screen (AID 1145). As to conditions: no forskolin, luminescence, 4.5 h, higher = more signal, called active from +8 up or from −8 down.
Test [14] in a line: forskolin-driven CRE-LacZ activity in PC12 – cell-based, CRE-LacZ reporter, forskolin-stimulated, primary screen (AID 1146).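 Also: PC12 cells with 6xCRE LacZ reporter stimulated by forskolin 10 µM; beta-galactosidase reporter signal reflecting CREB driven transcription.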 As to conditions: luminescence, 4.5 h, higher = more signal, called active from +8 up or from −8 down.
The target of test [15] is Streptavidin (Streptomyces avidinii) (UniProt P22629). Kind of test: compounds binding control protein streptavidin – biophysical, small-molecule microarray, 635/667 nm fluorescence, artefact control for SMM compound annotation, primary screen (AID 1147).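 Also: signal reflects streptavidin binding to arrayed compounds as a control protein.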 As to conditions: higher = more signal.
Test [16] is described as follows: probe aInhba binding on compound microarray – biochemical, small-molecule microarray, 635/667 nm fluorescence, primary screen (AID 1148).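 Also: score merges 667nm spot fluorescence with signal-to-noise for antibody binding to printed compounds.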 The settings on record: higher = more signal.
For test [17], the target named is Torsin-1A (Homo sapiens) (UniProt O14656). Kind of test: TOR1A wild-type binding on microarray – cell lysate, small-molecule microarray, lysate, 635/667 nm, primary screen (AID 1149). The settings on record: COS7 hTOR1A-WT lysate, 635 nm fluorescence, higher = more signal.
For test [18] the target is unchanged. Kind of test: torsin A mutant lysate binding on microarrays – cell lysate, small-molecule microarray, COS7 lysate, 635/667 nm fluorescence, primary screen (AID 1150).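 Also: score pools 667 nm emission and signal to noise measuring lysate protein binding.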 As to conditions: COS7 hTOR1A mutant lysate, 635 nm fluorescence, higher = more signal.
In test [19] the test system is Sonic hedgehog protein (Shh). Kind of test: Sonic hedgehog microarray binding compounds – biochemical, small-molecule microarray, 635/667 nm fluorescence, primary screen (AID 1151).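 Also: Shh protein binding to compounds spotted on small-molecule microarray slides; score combines spot fluorescence intensity with signal-to-noise across triplicate slides.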 As to conditions: 635 nm fluorescence, higher = more signal.

Sequence of Follistatin (Homo sapiens) (P19883 whole entry, looked up): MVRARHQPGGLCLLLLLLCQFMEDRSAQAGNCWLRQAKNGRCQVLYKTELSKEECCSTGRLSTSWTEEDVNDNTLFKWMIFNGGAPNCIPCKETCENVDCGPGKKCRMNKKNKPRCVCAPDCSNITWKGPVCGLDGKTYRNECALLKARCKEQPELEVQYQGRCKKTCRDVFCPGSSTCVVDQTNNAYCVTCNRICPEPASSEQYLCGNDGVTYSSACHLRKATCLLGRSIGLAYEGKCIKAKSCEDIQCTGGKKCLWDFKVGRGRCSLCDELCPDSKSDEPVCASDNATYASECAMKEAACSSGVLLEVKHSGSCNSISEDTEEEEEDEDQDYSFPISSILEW
Sequence of Streptavidin (Streptomyces avidinii) (P22629 whole entry, looked up): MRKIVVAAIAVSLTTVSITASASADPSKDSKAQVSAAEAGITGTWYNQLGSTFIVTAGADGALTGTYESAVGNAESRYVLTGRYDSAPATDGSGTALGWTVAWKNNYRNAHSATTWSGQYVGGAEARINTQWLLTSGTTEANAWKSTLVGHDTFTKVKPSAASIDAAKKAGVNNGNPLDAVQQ
Sequence of Luciferin 4-monooxygenase (Photinus pyralis) (P08659 whole entry, looked up): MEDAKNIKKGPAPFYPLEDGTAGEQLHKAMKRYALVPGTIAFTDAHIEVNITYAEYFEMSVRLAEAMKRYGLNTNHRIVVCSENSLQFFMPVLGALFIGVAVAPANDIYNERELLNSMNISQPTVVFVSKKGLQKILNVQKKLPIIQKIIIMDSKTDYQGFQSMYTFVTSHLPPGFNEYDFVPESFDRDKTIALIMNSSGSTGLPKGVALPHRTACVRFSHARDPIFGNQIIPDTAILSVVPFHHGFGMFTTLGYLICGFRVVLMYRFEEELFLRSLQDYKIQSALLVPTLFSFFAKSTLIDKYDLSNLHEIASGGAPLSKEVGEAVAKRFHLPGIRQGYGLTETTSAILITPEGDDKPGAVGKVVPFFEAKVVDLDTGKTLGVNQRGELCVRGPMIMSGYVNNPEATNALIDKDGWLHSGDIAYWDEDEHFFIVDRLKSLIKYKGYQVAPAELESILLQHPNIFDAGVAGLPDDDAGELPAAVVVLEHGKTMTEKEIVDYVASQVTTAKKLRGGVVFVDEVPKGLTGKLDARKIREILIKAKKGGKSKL
Sequence of Torsin-1A (Homo sapiens) (O14656 whole entry, looked up): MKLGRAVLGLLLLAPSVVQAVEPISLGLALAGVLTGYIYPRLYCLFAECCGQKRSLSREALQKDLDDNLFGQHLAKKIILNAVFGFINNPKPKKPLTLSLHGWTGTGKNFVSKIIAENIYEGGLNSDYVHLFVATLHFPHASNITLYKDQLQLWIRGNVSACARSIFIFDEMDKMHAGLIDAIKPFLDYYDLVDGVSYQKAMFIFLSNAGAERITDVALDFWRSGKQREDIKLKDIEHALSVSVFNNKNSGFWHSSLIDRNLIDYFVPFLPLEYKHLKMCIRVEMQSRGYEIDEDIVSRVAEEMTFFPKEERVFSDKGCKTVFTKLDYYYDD
Sequence of Focal adhesion kinase 1 (Homo sapiens) (Q05397 whole entry, looked up): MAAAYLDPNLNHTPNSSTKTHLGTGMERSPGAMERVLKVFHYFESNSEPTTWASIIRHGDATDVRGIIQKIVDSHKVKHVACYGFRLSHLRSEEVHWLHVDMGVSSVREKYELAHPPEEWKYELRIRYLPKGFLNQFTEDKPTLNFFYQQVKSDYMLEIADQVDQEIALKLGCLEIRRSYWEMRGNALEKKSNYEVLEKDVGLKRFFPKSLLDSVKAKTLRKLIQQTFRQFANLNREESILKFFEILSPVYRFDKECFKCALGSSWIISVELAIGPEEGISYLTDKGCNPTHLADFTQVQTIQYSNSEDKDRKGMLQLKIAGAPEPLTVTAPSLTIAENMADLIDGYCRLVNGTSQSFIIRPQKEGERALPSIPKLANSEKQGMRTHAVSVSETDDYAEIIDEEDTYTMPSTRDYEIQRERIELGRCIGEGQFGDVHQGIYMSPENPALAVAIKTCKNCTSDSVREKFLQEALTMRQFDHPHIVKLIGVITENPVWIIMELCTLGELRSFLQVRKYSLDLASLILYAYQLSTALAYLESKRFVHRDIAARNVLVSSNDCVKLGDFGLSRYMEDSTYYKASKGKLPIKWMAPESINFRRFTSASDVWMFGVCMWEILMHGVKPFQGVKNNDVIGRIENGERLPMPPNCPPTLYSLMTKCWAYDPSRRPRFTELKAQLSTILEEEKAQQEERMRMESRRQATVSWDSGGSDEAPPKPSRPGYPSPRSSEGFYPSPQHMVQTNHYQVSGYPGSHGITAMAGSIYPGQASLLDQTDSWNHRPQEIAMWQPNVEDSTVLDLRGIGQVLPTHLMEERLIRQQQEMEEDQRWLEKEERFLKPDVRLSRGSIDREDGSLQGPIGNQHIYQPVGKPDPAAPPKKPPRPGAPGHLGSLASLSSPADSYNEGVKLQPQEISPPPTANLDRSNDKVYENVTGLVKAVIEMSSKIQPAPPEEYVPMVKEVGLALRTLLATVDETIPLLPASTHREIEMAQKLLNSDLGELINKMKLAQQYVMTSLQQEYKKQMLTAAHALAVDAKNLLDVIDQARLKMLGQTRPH
Sequence of Fibroblast growth factor 2 (Homo sapiens) (P09038 whole entry, looked up): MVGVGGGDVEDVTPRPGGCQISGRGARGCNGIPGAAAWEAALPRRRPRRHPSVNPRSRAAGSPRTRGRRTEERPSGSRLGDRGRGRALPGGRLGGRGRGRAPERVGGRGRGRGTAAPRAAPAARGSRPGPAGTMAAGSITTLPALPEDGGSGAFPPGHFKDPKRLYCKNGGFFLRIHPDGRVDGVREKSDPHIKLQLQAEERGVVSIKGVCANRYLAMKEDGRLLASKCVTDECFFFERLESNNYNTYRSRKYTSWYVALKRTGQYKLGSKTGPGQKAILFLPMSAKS

For `O=C(CS)NCCCCCNC(=O)[C@@H]1C[C@@H]2C(=O)N3CCC[C@H]3C(=O)N2[C@@H]1c1cccc(OCCO)c1`, the composite z-score in [1] is 2.66; in test [2], 1.21; in test [3], 0.515; in [4], -0.561; in test [5], 1.28; in test [6], 1.24. In addition, the composite z-score is -0.283 in the test with Lefty1; -0.161 in [8]; 0.336 in [10]; 0.281 in test [15]; -0.46 in test [16]; 1.44 with Torsin-1A (Homo sapiens) [17]. For the same molecule, the composite z-score is 0.656 with Torsin-1A (Homo sapiens) [18] and 0.792 in test [19]. The z-score was 0.777 in test [7]; -1.38 (inactive) in [9]; -0.0341 (inactive) in test [11]; -0.448 (inactive) in test [12]; 0.143 (inactive) in [13]; -0.16 (inactive) in test [14].
For the molecule `C=C(C)C1CCC(C(O)C2C=CC3C(=O)N(C)C(=O)C3N2N2CCCCC2)CC1` (stereo not given), the composite z-score in test [1] was determined as 1.17; in [2] it was 1.24; in test [3], 0.525; in [4], 0.884; in test [5], 1.21; in test [6] it was 0.286. The composite z-score in the test with Lefty1 was 0.962; in [8], 1; in test [10], 0.467; in [15], 1.61; in test [16], 0.143; with Torsin-1A (Homo sapiens) [17], 0.476. Further, the composite z-score is 1.34 with Torsin-1A (Homo sapiens) [18] and 0.758 in test [19]. Also, the z-score in test [7] was 0.32; in test [9] it was 0.344 (inactive); in test [11], 0.635 (inactive); in test [12], -0.0283 (inactive); in test [13] it was 0.622 (inactive); in test [14], 0.924 (inactive).
For the molecule `[N-]=[N+]=NCc1ccccc1C[C@@]1(C(=O)N2CCOCC2)N=C(c2ccc(OCCCO)cc2)O[C@@H]1c1ccccc1`, the composite z-score in test [1] was 3.12; in test [2], 1.18; in test [3], 0.406; in test [4], 0.884; in test [5], 0.734; in test [6], 0.399. Moreover, the composite z-score was -0.379 in the test on Lefty1; 0.529 in test [8]; 0.464 in test [10]; 1.35 in [15]; 0.0589 in test [16]; 1.19 in the test with Torsin-1A (Homo sapiens) [17]. For the same molecule, the composite z-score is 1.31 with Torsin-1A (Homo sapiens) [18] and -0.796 in test [19]. Also, the z-score is -0.667 in test [7]; -0.469 (inactive) in [9]; -5.68 (inactive) in test [11]; -0.244 (inactive) in [12]; 0.922 (inactive) in test [13]; -0.951 (inactive) in test [14].
`C=C(CCCC)/C(=C/C[C@@H](OC(=O)c1ccncc1)c1ccccc1OCCO)c1cnc2ccccc2c1`: the composite z-score in test [1] was 0.433; in [2], 1.12; in test [3], 0.0585; in test [4] it was 0.963; in test [5], 1.44; in test [6], 1.43. For the same molecule, the composite z-score came to 1.61 with Lefty1; 1.17 in [8]; 0.944 in test [10]; 1.16 in [15]; 0.11 in [16]; 0.49 with Torsin-1A (Homo sapiens) [17]. Also, the composite z-score in the test with Torsin-1A (Homo sapiens) [18] was -0.239; in test [19] it was 2.17. Besides, the z-score is 1.34 in [7]; -0.514 (inactive) in test [9]; -2.5 (inactive) in test [11]; 0.207 (inactive) in [12]; 10.3 (active) in test [13]; 0.689 (inactive) in test [14].
As for `CN(C)CCCCNC(=O)[C@@H]1C[C@@H]2C(=O)N[C@@H](Cc3ccccc3)C(=O)N2[C@@H]1c1cccc(OCCO)c1`, the composite z-score in [1] was 2.09; in test [2] it was 0.579; in test [3] it was -0.0323; in test [4], 0.513; in test [5], 1.33; in test [6] it was 1.75. Moreover, the composite z-score with Lefty1 was 1.65; in [8], 0.645; in test [10], 1.2; in test [15] it was -0.351; in test [16], 0.0543; in the test with Torsin-1A (Homo sapiens) [17], 0.75. In addition, the composite z-score with Torsin-1A (Homo sapiens) [18] was determined as 1.54; in test [19], 1.55. For the same molecule, the z-score was 1.53 in test [7]; -2.68 (inactive) in test [9]; -1.6 (inactive) in test [11]; -0.133 (inactive) in [12]; 0.431 (inactive) in test [13]; -0.903 (inactive) in [14].

These data come from PubChem BioAssay.
